“And” between values parts separate entries of the source, which are not always exact repeats. Equal values may be shown once. Records with an inconclusive call do not appear. The source holds several records for some structures; these can differ, active in one and inactive in another. The source made the active and inactive calls. Unless noted, the call rests on the fitted dose curve; in most records, active means well fitted curve in the direction sought with a large enough effect in the repeat runs; inconclusive means weak or mixed curves; inactive means no such curve, though single readings can be large; an effect the other way counts as inactive or inconclusive.

Experimental findings from PubChem BioAssay (Tox21) are described below.

A short description of assay [1]: qHTS assay to identify small molecule antagonists of the androgen receptor (AR) signaling pathway using the MDA cell line in the presence of 0.5 nM R1881 - cell viability counter screen (AID 1259242). Further: nearly all actives have a fitted effect of over 45% in size. In short, it runs like this: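 Steps: plate MDA-kb2 cells, rest 5 hr at 37C without CO2; pin in compounds in DMSO; add R1881 to 0.5 nM final; incubate 16 hr; add CellTiter-Fluor, 30 min; read fluorescence.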
Background: Quantitative high-throughput screening tests each substance at several concentrations.

Assay [2] can be described thus: qHTS assay to identify small molecule HDAC inhibitors (AID 1259364). Further: potency means the concentration at half of the fitted maximal effect.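 Further: wild-type HCT-116 cells with endogenous class I/II HDAC activity; nearly all actives have a fitted effect of over 45% in size.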 The essentials: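 Cells (HCT-116, wild type) are seeded at 1,500 per well, incubated overnight, treated with compound in DMSO for 2 hr, then developed with HDAC-Glo I/II reagent for 30 min at room temperature.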
Assay [3] is described as follows: qHTS assay to identify small molecule HDAC inhibitors - cell viability counter screen (AID 1259365). Further: series mostly up to about 92 µM; nearly all actives have a fitted effect of over 50% in size. The essentials:
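Wild-type HCT-116 cells were seeded at 1,500 per well, incubated overnight at 37 C, then exposed to compounds in DMSO for 2hr. Viability was read by CellTiter-Glo luminescence after 30min at room temperature.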

Assay [4] in a line: qHTS assay to identify small molecule agonists of the sonic hedgehog signaling (Shh) pathway - cell viability counter screen (AID 1259366). Further: nearly all actives have a fitted effect of over 50% in size. Further: potency means the concentration at half of the fitted maximal effect. The essentials: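 NIH/3T3-derived 3T3 Gli1-Luc cells (stable Gli1-responsive firefly luciferase reporter) were seeded, rested 4 hr at 37 C/5% CO2, then exposed to compounds in DMSO for 24 hr; viability was read by CellTiter-Fluor fluorescence in the same wells.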

The nature of assay [5]: qHTS assay to identify small molecule antagonists of the sonic hedgehog signaling (Shh) pathway - cell viability counter screen (AID 1259367). Further: nearly all actives have a fitted effect of over 55% in size. Further: potency means the concentration at half of the fitted maximal effect. The essentials: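 Conditioned medium drove Shh signaling in 3T3 Gli1-Luc cells exposed to compounds at 37C and 5% CO2. Viability was determined from CellTiter-Fluor fluorescence, with reagent incubated 1 hr after 23 hr of treatment.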

Assay [6] can be described thus: qHTS assay to identify small molecule agonists of the sonic hedgehog signaling (Shh) pathway (AID 1259368; calls by dose curve; further: series mostly up to about 92 µM; nearly all actives have a fitted effect of over 15% in size). In short, it runs like this: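 Cells of a mouse NIH/3T3 clone stably expressing luciferase under the Gli1 transcriptional response element are exposed to test chemicals for 24 hr at 37 C. Pathway activation is detected as a rise in luminescence.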
Assay [7] can be described thus: qHTS assay to identify small molecule antagonists of the sonic hedgehog signaling (Shh) pathway (AID 1259369; calls by dose curve; further: nearly all actives have a fitted effect of over 45% in size; further: potency means the concentration at half of the fitted maximal effect). In short, it runs like this:
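Cells are plated and held 4hr at 37 C, compounds (DMSO) are pinned in, conditioned medium is added to stimulate the pathway, and after 24hr luciferase reagent is added for 30min before luminescence is read.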

The nature of assay [8]: qHTS assay to identify small molecule phospholipidosis (PLD) inducers (AID 1259344; active means well fitted curve in the direction sought with a large enough effect; an effect the other way counts as inactive or inconclusive). In short, it runs like this: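 After 4 h attachment on collagen I, HepG2 cells were dosed with compound alongside LipidTOX Red, kept 24 h at 37 C, fixed, and imaged for lamellar phospholipid pits.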

`CSc1nnc(C(C)(C)C)c(=O)n1N`: the outcome in assay [1], in assay [3] and in assay [6] was inactive. Further, the Potency result in assay [2], in assay [4], in assay [5] and in assay [7] was “inactive” each time.
Regarding `CNc1cnn(-c2cccc(C(F)(F)F)c2)c(=O)c1Cl`, the outcome in assay [1], in assay [3] and in assay [6] was inactive. Also, in assay [2], the Potency result was “inactive and 30.6 µM (active)”. Further, the Potency entry in assay [4], in assay [5] and in assay [7] was “inactive” throughout.
With `COc1cc(-c2ccc(N)c(OC)c2)ccc1N`, the outcome in assay [1], in assay [3] and in assay [6] was inactive. The Potency entry was “inactive and 27.3 µM (active)” in assay [2]; 6.78 µM (active) and 8.24 µM (active) in assay [7]. Further, the Potency entry in assay [4] and in assay [5] was “inactive” each time.
Consider `N#Cc1cccc(C#N)c1`, for which the result in assay [1], in assay [3] and in assay [6] was inactive. Further, the Potency result in assay [2] and in assay [5] was “inactive” throughout.
For the molecule `COP(=S)(OC)SCN1C(=O)c2ccccc2C1=O`, the outcome in assay [1], in assay [3] and in assay [6] was inactive. In addition, the Potency entry in assay [8], in assay [2] and in assay [5] was “inactive” in each case.
Consider `CC(=O)C1CCOC1=O` (stereo unspecified), for which the result in assay [1], in assay [3] and in assay [6] was inactive. Further, the Potency entry in assay [2], in assay [4] and in assay [5] was “inactive” in each case.
`O=S(=O)(O)OOS(=O)(=O)O`: the result in assay [1], in assay [3] and in assay [6] was inactive. Moreover, the Potency result in assay [2] and in assay [5] was “inactive” each time.
As for `O=[N+]([O-])c1ccc(Cl)cc1`, the outcome in assay [1], in assay [3] and in assay [6] was inactive. The Potency result in assay [2] and in assay [5] was “inactive” each time. Besides, in assay [7], the Potency was 42.9 µM (active) and inactive.
For the molecule `Cc1ccccc1N`, the outcome in assay [1], in assay [3] and in assay [6] was inactive. Further, the Potency result in assay [2] and in assay [5] was “inactive” in each case.
Take `CCOC(=O)CC(SP(=O)(OC)OC)C(=O)OCC` (stereo unspecified): the result in assay [1], in assay [3] and in assay [6] was inactive. Moreover, the Potency result in assay [2], in assay [5] and in assay [7] was “inactive” each time.
Take `Oc1ccc(Cl)cc1`: the outcome in assay [1], in assay [3] and in assay [6] was inactive. For the same molecule, the Potency result in assay [8], in assay [2], in assay [4] and in assay [5] was “inactive” throughout.
`CC[N+](=O)[O-]`: the result in assay [1], in assay [3] and in assay [6] was inactive. In addition, the Potency result in assay [2], in assay [5] and in assay [7] was “inactive” throughout.
In the case of `CN1C(=O)CCS(=O)(=O)C1c1ccc(Cl)cc1` (stereo unspecified), the result in assay [1], in assay [3] and in assay [6] was inactive. Further, the Potency entry in assay [8], in assay [2], in assay [4], in assay [5] and in assay [7] was “inactive” each time.
Regarding `CCCCCCCCCCCCCCCCCC(=O)O`, the result in assay [1], in assay [3] and in assay [6] was inactive. In addition, the Potency result in assay [2], in assay [4] and in assay [5] was “inactive” in each case.
For `C=CC(=O)OCC(CC)CCCC` (stereo unspecified), the outcome in assay [1], in assay [3] and in assay [6] was inactive. In addition, the Potency result in assay [2] and in assay [5] was “inactive” throughout.
As to `COC(=O)Nc1cccc(OC(=O)Nc2cccc(C)c2)c1`, the result in assay [1], in assay [3] and in assay [6] was inactive. In addition, the Potency in assay [2] is 27.3 µM (active) and 30.6 µM (active). The Potency result in assay [4], in assay [5] and in assay [7] was “inactive” each time.
Take `CCOP(=S)(OCC)Oc1cc(C)nc(C(C)C)n1`: the outcome in assay [1], in assay [3] and in assay [6] was inactive. In addition, the Potency result in assay [8], in assay [2], in assay [4], in assay [5] and in assay [7] was “inactive” each time.
Take `CN(C)C(=O)Nc1cccc(C(F)(F)F)c1`: the outcome in assay [1], in assay [3] and in assay [6] was inactive. Further, the Potency entry in assay [2], in assay [5] and in assay [7] was “inactive” in each case.
Turning to `ClCCOCCCl`, the outcome in assay [1], in assay [3] and in assay [6] was inactive. Also, the Potency entry in assay [2], in assay [5] and in assay [7] was “inactive” throughout.
As for `CN(C)NC(=O)CCC(=O)O`, the result in assay [1], in assay [3] and in assay [6] was inactive. For the same molecule, the Potency result in assay [2], in assay [4], in assay [5] and in assay [7] was “inactive” each time.
Take `C/C=C/c1ccc2c(c1)OCO2`: the result in assay [1], in assay [3] and in assay [6] was inactive. For the same molecule, the Potency entry in assay [2], in assay [4], in assay [5] and in assay [7] was “inactive” in each case.
For `Cl[C@H]1OCCO[C@@H]1Cl`, the result in assay [1], in assay [3] and in assay [6] was inactive. The Potency entry in assay [2], in assay [4] and in assay [5] was “inactive” throughout.
In the case of `CN(C)C(=O)C(c1ccccc1)c1ccccc1`, the outcome in assay [1], in assay [3] and in assay [6] was inactive. For the same molecule, the Potency result in assay [2], in assay [5] and in assay [7] was “inactive” throughout.
Take `Nc1cc(Cl)cc(Cl)c1`: the outcome in assay [1], in assay [3] and in assay [6] was inactive. Besides, the Potency result in assay [2], in assay [4], in assay [5] and in assay [7] was “inactive” in each case.
As to `Cc1ccc(N=C=O)cc1N=C=O`, the outcome in assay [1], in assay [3] and in assay [6] was inactive. The Potency result in assay [2], in assay [5] and in assay [7] was “inactive” throughout.
As to `Nc1ccc(N)cc1`, the outcome in assay [1], in assay [3] and in assay [6] was inactive. The Potency result in assay [8] and in assay [2] was “inactive” in each case. Moreover, the Potency was 61.4 µM (active) and inactive in assay [4]; 61.4 µM (active) and 54.5 µM (active) and inactive in assay [5]; 54.7 µM (active) and 48.6 µM (active) and inactive in assay [7].
